{
  "source": "PubChem BioAssay AID492972",
  "about": "(The Scripps Research Institute Molecular Screening Center, 2010)",
  "note": "Out of some 340,000 compounds screened, about 930 (0.27%) were called active. Shown is part of a subset that was picked to be rich in actives. Values without a mark were called inactive.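 The calls were made as follows: active = inhibition above the screen-wide average of all tested compounds plus 3 SD (cut at about 25% in these data); inactive = the rest.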",
  "data": [
    {"biological_target": "Platelet-activating factor acetylhydrolase IB subunit alpha1 (Homo sapiens) (UniProt Q15102)", "sequence (Q15102 whole entry, looked up)": "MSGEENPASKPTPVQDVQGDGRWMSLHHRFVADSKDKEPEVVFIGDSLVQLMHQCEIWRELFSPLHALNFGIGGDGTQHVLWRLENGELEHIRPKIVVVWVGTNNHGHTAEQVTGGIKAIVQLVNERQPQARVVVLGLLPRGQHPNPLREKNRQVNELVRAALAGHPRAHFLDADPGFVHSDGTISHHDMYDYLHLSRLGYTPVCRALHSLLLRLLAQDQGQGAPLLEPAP", "test": "inhibition of PAF acetylhydrolase 1B subunit 3 – biochemical, fluorescence polarization, human, primary screen (AID 492972);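 also: 0% = enzyme with DMSO only and 100% = wells lacking PAFAH1B3 protein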", "details": "recombinant PAFAH1B3, FP-rhodamine probe, at 3.39 µM, active compounds read high", "values": [
      {"compound": "COc1ccccc1C(=O)c1ccccc1C(=O)c1ccccc1", "inhibition": "8.6%"},
      {"compound": "O=C(Nc1nnc(-c2ccc(F)cc2)s1)c1c(F)cccc1Cl", "inhibition": "4.95%"},
      {"compound": "CCOC(=O)Cc1ncccc1C(=O)Nc1ccc(OC(F)(F)F)cc1", "inhibition": "4.95%"},
      {"compound": "CCSC(C)CC1C/C(=N/O)c2c(C)noc2C1", "note": "(stereo unspecified)", "inhibition": "4.48%"},
      {"compound": "O=Cc1cn(-c2ccccc2)nc1-c1ccccn1", "inhibition": "0.88%"},
      {"compound": "C/C(=N\\Nc1ccc(Cl)nn1)c1ccccc1O", "inhibition": "4.6%"},
      {"compound": "O=C(O)c1ccc(OCC2CCCO2)cc1", "note": "(stereo unspecified)", "inhibition": "10.9%"},
      {"compound": "Cc1c(-c2nn(C)c(=O)c3ccccc23)oc2ccc(F)cc2c1=O", "inhibition": "37.7% (active)"},
      {"compound": "CC(NCC(=O)Nc1ccccc1C(=O)NC1CC1)c1ccccc1Cl", "note": "(stereo unspecified)", "inhibition": "3.15%"},
      {"compound": "CCN1CCc2nc(NC(=O)c3cc(F)c(F)cc3Cl)sc2C1", "inhibition": "1.2%"},
      {"compound": "CC(C)C(C(=O)NC1CCCCC1)N(CC1CCCO1)C(=O)CNS(=O)(=O)c1ccc(F)cc1", "note": "(stereo unspecified)", "inhibition": "3.67%"},
      {"compound": "O=C1C(Cl)=C(Oc2ccccc2)C(=O)c2ccccc21", "inhibition": "37.3% (active)"},
      {"compound": "O=C(OCC(=O)N1CCN(c2ccccc2)CC1)c1ccc([N+](=O)[O-])s1", "inhibition": "53.8% (active)"},
      {"compound": "CCOC(=O)C1=C(CN2CCc3ccccc32)NC(=O)NC1c1cc(C)ccc1C", "note": "(stereo unspecified)", "inhibition": "0.4%"},
      {"compound": "N#CCC(=O)N/N=C/c1cn(Cc2ccc3ccccc3c2)c2ccccc12", "inhibition": "-0.94%"},
      {"compound": "CCOC(=O)c1[nH]c2ccccc2c1N=C(C)N(CC)CC", "inhibition": "9.46%"},
      {"compound": "O=C(COc1ccc(S(=O)(=O)NCc2ccccc2)cc1)N1CCOCC1", "inhibition": "-1.1%"},
      {"compound": "CCOC(=O)CC(NC(=O)C1c2ccccc2Oc2ccccc21)c1ccc(C)cc1", "note": "(stereo unspecified)", "inhibition": "6.13%"},
      {"compound": "CC(NC(=O)c1ccccc1)C(=O)Nc1ccccc1", "note": "(stereo unspecified)", "inhibition": "3.87%"},
      {"compound": "O=C1Nc2c(Br)cc(Br)cc2C1(O)N1CCOCC1", "note": "(stereo unspecified)", "inhibition": "38% (active)"},
      {"compound": "O=C(CN1C(=O)NC2(CCCCCC2)C1=O)NC1CC1", "inhibition": "8.06%"},
      {"compound": "COc1ccc(NC(=O)ON=C2c3ccccc3-c3ccccc32)cc1", "inhibition": "31.6% (active)"},
      {"compound": "COc1ccccc1C(=O)N(Cc1ccc(C)o1)C1CCS(=O)(=O)C1", "note": "(stereo unspecified)", "inhibition": "4.66%"},
      {"compound": "C[n+]1cccc(C(=O)O)c1", "inhibition": "4.85%"},
      {"compound": "CCC(C(=O)Nc1ccc(C(C)C)cc1)c1ccccc1", "note": "(stereo unspecified)", "inhibition": "-2.07%"},
      {"compound": "CC(=O)Nc1ccccc1OC(C)C(=O)N1CCC(C)CC1", "note": "(stereo unspecified)", "inhibition": "1.25%"},
      {"compound": "COc1cc(CNCCN(C)C)ccc1OCc1c(F)cccc1Cl", "inhibition": "7.89%"},
      {"compound": "COCCNC(=S)Nc1cc(S(=O)(=O)N2CCOCC2)ccc1N1CCCCC1", "inhibition": "7.35%"},
      {"compound": "N#C/C=C1\\Sc2ccccc2C(=O)N1CC(=O)N1CCN(S(=O)(=O)c2ccccc2)CC1", "inhibition": "5.99%"},
      {"compound": "Fc1c(F)c(C(F)(F)F)c(F)c(F)c1N1CCN(c2ccc3nnc(C(F)(F)F)n3n2)CC1", "inhibition": "6.38%"},
      {"compound": "CC(C)(C)NC(=O)NC(=O)CN1CCC(Cc2ccccc2)CC1", "inhibition": "0.05%"},
      {"compound": "Cc1cc(OCCN2CCCC2)cc(C(C)C)c1", "inhibition": "3.65%"},
      {"compound": "Cc1c2cnn(CC(=O)NCc3ccccn3)c(=O)c2c(C)n1Cc1ccc(Cl)cc1", "inhibition": "0.23%"},
      {"compound": "COc1cc(NC(=O)COC(=O)c2ccc([N+](=O)[O-])s2)cc(OC)c1OC", "inhibition": "23.3%"},
      {"compound": "Cc1ccc(S(=O)(=O)N2CCN(C)CC2)cc1", "inhibition": "2.98%"},
      {"compound": "COc1ccc(S(=O)(=O)/N=C2\\C=C(NS(=O)(=O)c3ccccc3)C(=O)c3ccccc32)cc1", "inhibition": "-2.66%"},
      {"compound": "Nc1ccc2nc3c(=O)[nH]c(=S)[nH]c3nc2c1", "inhibition": "48.8% (active)"},
      {"compound": "Cc1ccc(C)c2[nH]c(=O)c(CCNC(=O)CC(C)C)cc12", "inhibition": "13.2%"},
      {"compound": "COC(=O)c1ccccc1NC(=O)CSc1n[nH]c(-c2ccncc2)n1", "inhibition": "-3.63%"},
      {"compound": "Cc1cccc(N=C2NC(=O)/C(=C/c3cn(C)c4ccccc34)S2)c1", "inhibition": "31.3% (active)"},
      {"compound": "O=C(N/N=C/c1sc(N2CCCCC2)nc1-c1cccs1)c1cccnc1", "inhibition": "26.1% (active)"},
      {"compound": "COc1ccc(C2=Nn3c(nnc3-c3ccccc3OC)SC2)cc1OC1CCCC1", "inhibition": "38.3% (active)"},
      {"compound": "COc1cccc(N(CC(=O)NCCSc2ccccn2)S(C)(=O)=O)c1", "inhibition": "12.7%"},
      {"compound": "CCC(C)C(NC(=O)C1CCC(=O)N1C(=O)OCc1ccccc1)C(=O)NC(C(=O)N1CCCC1C(N)=O)C(C)CC", "note": "(stereo unspecified)", "inhibition": "-7.74%"},
      {"compound": "Cn1ncc2c(N3CCCCC3)nc(NCCCO)nc21", "inhibition": "8.53%"},
      {"compound": "C=C1c2c(Cl)ccc(O)c2C(O)=C2C(=O)[C@]3(O)C(O)=C(C(N)=O)C(=O)[C@@H](N(C)C)[C@@H]3[C@@H](O)C12", "note": "(stereo partly specified)", "inhibition": "32.6% (active)"},
      {"compound": "CCN1C(=O)[C@H]2[C@@H](c3ccc(SC4CCCCC4)c(OC)c3)N[C@@](Cc3ccccc3)(C(=O)OC)[C@H]2C1=O", "inhibition": "-5.41%"},
      {"compound": "COc1ccc(N2CCN(C3CCCCC3NS(=O)(=O)c3ccccc3)CC2)cc1", "note": "(stereo unspecified)", "inhibition": "7.46%"},
      {"compound": "COc1cc(OC)cc(-c2c(C#Cc3ccsc3)c3cc(-c4ccc(SC)cc4)ccc3n2C)c1", "inhibition": "11.8%"},
      {"compound": "Cc1nc(NC(CC(C)C)C(=O)O)c2nc(C)oc2n1", "note": "(stereo unspecified)", "inhibition": "7.36%"},
      {"compound": "CN1CCN(/N=C2/C(=O)Nc3ccc([N+](=O)[O-])cc32)CC1", "inhibition": "1.85%"},
      {"compound": "COc1ccccc1C(C)NC(=O)Cc1ccsc1", "note": "(stereo unspecified)", "inhibition": "4.64%"},
      {"compound": "CC1=Nn2c(nnc2-c2ccccc2)SC1", "inhibition": "6.68%"},
      {"compound": "S=C(NCCCc1ccccc1)Nc1ccc(Br)cc1", "inhibition": "7.28%"},
      {"compound": "OC(c1ccccc1)C(CN1CCOCC1)c1ccccc1", "note": "(stereo unspecified)", "inhibition": "0.69%"},
      {"compound": "O=C(Nc1cccc2c1CCCC2)c1ccc(F)cc1", "inhibition": "7.49%"},
      {"compound": "CN(C1CCS(=O)(=O)C1)S(=O)(=O)c1ccc2ccccc2c1", "note": "(stereo unspecified)", "inhibition": "3.01%"},
      {"compound": "CCC(=O)NCc1cc(-c2nn(C)c(=O)c3ccccc23)ccc1OC", "inhibition": "-3.52%"},
      {"compound": "Cn1ncc2c(Nc3cccc4ccccc34)ncnc21", "inhibition": "-1.17%"},
      {"compound": "O=C(Nc1ccccc1Cl)N1CCN(c2ccc3nncn3n2)CC1", "inhibition": "2.34%"},
      {"compound": "Cc1nnc(SCCCn2c(N3CCCCC3)nc3c2c(=O)[nH]c(=O)n3C)s1", "inhibition": "5.57%"},
      {"compound": "Cn1cccc1/C=N/NC(=O)c1ccc(OC(F)(F)C(F)F)cc1", "inhibition": "4.01%"},
      {"compound": "O=C1C=C(NS(=O)(=O)c2ccccc2)C(=O)c2ccccc21", "inhibition": "13.3%"},
      {"compound": "Cc1ccc(F)cc1NC(=O)Cc1nn(C)c(=O)c2ccccc12", "inhibition": "-8.34%"},
      {"compound": "Cc1cccnc1CCNC(=O)C1CCC(=O)N(Cc2cccc(F)c2)C1", "note": "(stereo unspecified)", "inhibition": "2.19%"},
      {"compound": "Cc1ccc(S(=O)(=O)NNC(=O)Nc2cccc3ccccc23)cc1", "inhibition": "3.24%"},
      {"compound": "CC(C)c1ccc(NC(=O)[C@@H](NC(=O)N2CC(=O)Nc3ccccc32)C(C)C)cc1", "inhibition": "6.6%"},
      {"compound": "CC(=O)OC1CCC2(C)C(=CCC3C4CC(=O)N(O)C(=O)C4(C)CCC32)C1", "note": "(stereo unspecified)", "inhibition": "1.29%"},
      {"compound": "COC(=O)C1=C[C@@H](C(=O)OC)[C@@H]2C3=C(C(=O)[C@]2(C)NC(=O)c2ccccc2)[C@H](C)n2c(=O)n(C)c(=O)n2[C@@H]3C1", "inhibition": "4.02%"},
      {"compound": "COC(=O)CCSc1cc([N+](=O)[O-])cc2c1c(C1OCCS1)nn2-c1ccccc1", "note": "(stereo unspecified)", "inhibition": "-0.28%"},
      {"compound": "CCOC(=O)C1=C(C)c2ccccc2OC1(C)C(=O)OCC", "note": "(stereo unspecified)", "inhibition": "2.09%"},
      {"compound": "O=C(NCc1ccccc1)C(c1cccnc1)N(C(=O)c1csnn1)c1ccc(F)cc1", "note": "(stereo unspecified)", "inhibition": "4.83%"},
      {"compound": "CC(c1ccco1)N(C(=O)COc1ccccc1[N+](=O)[O-])c1ccccn1", "note": "(stereo unspecified)", "inhibition": "10.8%"},
      {"compound": "Cc1cc(C)n(C(=O)CCNC(=O)c2ccccc2Cl)n1", "inhibition": "-1.83%"},
      {"compound": "O=C(Nc1nnc(-c2ccccc2)o1)c1cccc(S(=O)(=O)N2CCOCC2)c1", "inhibition": "4.84%"},
      {"compound": "O=C(Nc1nc(-c2ccco2)c(-c2ccco2)s1)c1ccco1", "inhibition": "15.7%"},
      {"compound": "COc1cc2c(C(=O)N(C)c3cc(Cl)ccc3OC)cn(C)c(=O)c2cc1OC", "inhibition": "6.3%"},
      {"compound": "CCOC(=O)CCCNC(=O)COC(=O)c1cc(Br)c(Br)s1", "inhibition": "-2.8%"},
      {"compound": "COc1ccccc1N1CCN(c2nc(C)cc(=O)[nH]2)CC1", "inhibition": "9.92%"},
      {"compound": "COc1ccc(C(=O)NC(=S)N2CCCCC2c2cccnc2)cc1OC", "note": "(stereo unspecified)", "inhibition": "-1.07%"},
      {"compound": "O=C(CN1CCN(C(=O)c2ccco2)CC1)Nc1ccc(Cl)c(C(F)(F)F)c1", "inhibition": "8.31%"},
      {"compound": "CN(CC(=O)Nc1ccc(Cl)cc1)C(=O)CNC(=O)c1ccc2ccccc2c1", "inhibition": "5.2%"},
      {"compound": "N#CC(Cc1cc2ccccc2n1S(=O)(=O)c1ccccc1)OCc1ccccc1", "note": "(stereo unspecified)", "inhibition": "4.5%"},
      {"compound": "Cc1ccc(S(=O)(=O)N2CCN(C(=O)Cc3sc(C)nc3-c3ccc(F)cc3)CC2)c(C)c1", "inhibition": "4.17%"},
      {"compound": "Oc1cccc(/C=N/Nc2ccc(Cl)nn2)c1O", "inhibition": "55.2% (active)"},
      {"compound": "COc1nc(Oc2ccc(=O)n(C)n2)nc(N(C)C)n1", "inhibition": "4.35%"}
    ]}
  ]
}
